± gives the standard deviation of the averaged measurements. About 5,400 targets were measured; listed, in parts, are those with the largest changes and a random draw of the rest.

The target of the experiment is T1, UniProt P35613|P35613-2.
T1 sequence (whole entry): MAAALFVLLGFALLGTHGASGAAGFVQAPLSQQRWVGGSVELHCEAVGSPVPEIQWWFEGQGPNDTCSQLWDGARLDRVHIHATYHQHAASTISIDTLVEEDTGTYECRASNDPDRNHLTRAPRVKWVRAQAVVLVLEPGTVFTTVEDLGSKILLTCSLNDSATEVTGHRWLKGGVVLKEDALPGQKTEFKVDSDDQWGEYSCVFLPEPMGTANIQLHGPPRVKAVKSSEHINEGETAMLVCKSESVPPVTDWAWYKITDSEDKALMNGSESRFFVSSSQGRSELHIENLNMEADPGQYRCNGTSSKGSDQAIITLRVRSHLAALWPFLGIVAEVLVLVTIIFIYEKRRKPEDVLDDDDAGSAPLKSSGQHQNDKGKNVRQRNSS
As to the kind of experiment: NP40-soluble protein abundance relative to vehicle (solubility fold change) (ratio); higher = more soluble protein in presence of GTP. As for the experimental part:
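Solubility proteome profiling in Jurkat crude lysate. Lysate was treated with Mg-GTP (0.1-10 mM) for 10 min at room temperature and 3 min at 37 °C, then solubilised with 0.8% NP40 and benzonase, followed by ultracentrifugation. Proteins were quantified by TMT10 LC-MS/MS; the value is the NP40-soluble abundance relative to the NP40-processed vehicle, from 3 independent experiments.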

On to `Nc1nc2c(ncn2[C@@H]2O[C@H](COP(=O)(O)OP(=O)(O)OP(=O)(O)O)[C@@H](O)[C@H]2O)c(=O)[nH]1` [guanosine triphosphate], for which the NP40-soluble protein abundance was 0.873 ± 0.045 (concentration: 0.1mM); 0.877 ± 0.074 (concentration: 0.5mM); 0.91 ± 0.042 (concentration: 1mM); 0.881 ± 0.081 (concentration: 2mM); 0.878 ± 0.062 (concentration: 4mM); 0.91 ± 0.087 (concentration: 6mM). Further, the NP40-soluble protein abundance runs as follows: (concentration: 8mM) 0.872 ± 0.099; (concentration: 10mM) 0.881 ± 0.065.

These data come from the supplement of paper PMC6411743.
